B1: unnamed (peptide)
chain: KWVRRPKLMTPLTFS
B2: unnamed (peptide)
chain: RSLRKRPTSPSISGS

target: CaNbp2; assay: SPOT peptide array binding signal intensity (averaged, normalized) (arbitrary units (background-subtracted, floor 0; scale differs between SH3 domains)); higher = stronger binding of the SH3 domain to the peptide
Procedure, shortened: (§1)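 GST-fused SH3 domains from four yeast species were expressed in E. coli BL21(DE3), purified on glutathione Sepharose and incubated at 10 μg/ml overnight at 4°C in TBS-based blocking buffer on cellulose membranes carrying synthetic 15-mer peptides, with cysteines replaced by serines. Bound protein was detected with anti-GST antibody, an HRP anti-mouse secondary and luminol, then imaged and quantified with Genespotter. Binding signal is the normalized, background-subtracted spot intensity averaged over replicates, in arbitrary units that differ between domains.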

Binder	SPOT peptide array binding signal intensity
B1	757
B2	1160

target: CaRvs167; assay: as above
Procedure, shortened: as §1

Binder	SPOT peptide array binding signal intensity
B1	162
B2	27.5

target: CaRvs167-3; assay: as above
Procedure, shortened: as §1

Binder	SPOT peptide array binding signal intensity
B1	27.8
B2	210

target: CaSho1; assay: as above
Procedure, shortened: as §1

Binder	SPOT peptide array binding signal intensity
B1	522
B2	972

target: CaSla1-D1-D2; assay: as above
Procedure, shortened: as §1

Binder	SPOT peptide array binding signal intensity
B1	623
B2	226

target: CaSla1-D3; assay: as above
Procedure, shortened: as §1

Binder	SPOT peptide array binding signal intensity
B1	264
B2	1.5

target: ScAbp1; assay: as above
Procedure, shortened: as §1

Binder	SPOT peptide array binding signal intensity
B1	103
B2	65

target: ScBbc1; assay: as above
Procedure, shortened: as §1

Binder	SPOT peptide array binding signal intensity
B1	23
B2	94

target: ScBem1-D1; assay: as above
Procedure, shortened: as §1

Binder	SPOT peptide array binding signal intensity
B1	91.5
B2	50.5

target: ScBzz1-D1; assay: as above
Procedure, shortened: as §1

Binder	SPOT peptide array binding signal intensity
B1	50.5
B2	26.5

target: ScBzz1-D2; assay: as above
Procedure, shortened: as §1

Binder	SPOT peptide array binding signal intensity
B1	59
B2	28

target: ScCyk3; assay: as above
Procedure, shortened: as §1

Binder	SPOT peptide array binding signal intensity
B1	64.5
B2	294

target: ScFus1; assay: as above
Procedure, shortened: as §1

Binder	SPOT peptide array binding signal intensity
B1	1090
B2	488

target: ScHof1; assay: as above
Procedure, shortened: as §1

Binder	SPOT peptide array binding signal intensity
B1	3.75
B2	1

target: ScHse1; assay: as above
Procedure, shortened: as §1

Binder	SPOT peptide array binding signal intensity
B1	1650
B2	1770

target: ScLsb1; assay: as above
Procedure, shortened: as §1

Binder	SPOT peptide array binding signal intensity
B1	132
B2	54

target: ScLsb2; assay: as above
Procedure, shortened: as §1

Binder	SPOT peptide array binding signal intensity
B1	15.5
B2	20

target: ScLsb3; assay: as above
Procedure, shortened: as §1

Binder	SPOT peptide array binding signal intensity
B1	166
B2	1330

target: ScLsb4; assay: as above
Procedure, shortened: as §1

Binder	SPOT peptide array binding signal intensity
B1	32.5
B2	27.5

target: ScMyo3; assay: as above
Procedure, shortened: as §1

Binder	SPOT peptide array binding signal intensity
B1	3.5
B2	11

target: ScMyo5; assay: as above
Procedure, shortened: as §1

Binder	SPOT peptide array binding signal intensity
B1	5.25
B2	3

target: ScNbp2; assay: as above
Procedure, shortened: as §1

Binder	SPOT peptide array binding signal intensity
B1	818
B2	1530

target: ScPex13; assay: as above
Procedure, shortened: as §1

Binder	SPOT peptide array binding signal intensity
B1	56.8
B2	3

target: ScRvs167; assay: as above
Procedure, shortened: as §1

Binder	SPOT peptide array binding signal intensity
B1	121
B2	75.5

target: ScSho1; assay: as above
Procedure, shortened: as §1

Binder	SPOT peptide array binding signal intensity
B1	1880
B2	959

target: ScSla1-D1-D2; assay: as above
Procedure, shortened: as §1

Binder	SPOT peptide array binding signal intensity
B1	735
B2	607

target: ScSla1-D3; assay: as above
Procedure, shortened: as §1

Binder	SPOT peptide array binding signal intensity
B1	161
B2	30

target: SpAbp1-D1; assay: as above
Procedure, shortened: as §1

Binder	SPOT peptide array binding signal intensity
B1	289
B2	477

target: SpBbc1; assay: as above
Procedure, shortened: as §1

Binder	SPOT peptide array binding signal intensity
B1	7
B2	8

target: SpBzz1-D1; assay: as above
Procedure, shortened: as §1

Binder	SPOT peptide array binding signal intensity
B1	176
B2	249

target: SpBzz1-D2; assay: as above
Procedure, shortened: as §1

Binder	SPOT peptide array binding signal intensity
B1	0.5
B2	0.75

target: SpCyk3; assay: as above
Procedure, shortened: as §1

Binder	SPOT peptide array binding signal intensity
B1	7
B2	13.5

target: SpHof1; assay: as above
Procedure, shortened: as §1

Binder	SPOT peptide array binding signal intensity
B1	158
B2	428

target: SpHof1-2; assay: as above
Procedure, shortened: as §1

Binder	SPOT peptide array binding signal intensity
B1	17
B2	43.8

target: SpHof1-3; assay: as above
Procedure, shortened: as §1

Binder	SPOT peptide array binding signal intensity
B1	450
B2	730

target: SpHse1; assay: as above
Procedure, shortened: as §1

Binder	SPOT peptide array binding signal intensity
B1	666
B2	621

target: SpLsb1; assay: as above
Procedure, shortened: as §1

Binder	SPOT peptide array binding signal intensity
B1	466
B2	17.8

target: SpLsb4; assay: as above
Procedure, shortened: as §1

Binder	SPOT peptide array binding signal intensity
B1	500
B2	776

target: SpMyo1; assay: as above
Procedure, shortened: as §1

Binder	SPOT peptide array binding signal intensity
B1	8.75
B2	9

target: SpNbp2; assay: as above
Procedure, shortened: as §1

Binder	SPOT peptide array binding signal intensity
B1	558
B2	2180

target: SpPex13; assay: as above
Procedure, shortened: as §1

Binder	SPOT peptide array binding signal intensity
B1	217
B2	7

target: SpRvs167; assay: as above
Procedure, shortened: as §1

Binder	SPOT peptide array binding signal intensity
B1	34.2
B2	10.8

target: SpSla1-D1-D2; assay: as above
Procedure, shortened: as §1

Binder	SPOT peptide array binding signal intensity
B1	1.5
B2	5

target: SpSla1-D3; assay: as above
Procedure, shortened: as §1

Binder	SPOT peptide array binding signal intensity
B1	62
B2	8

target: AgAbp1; assay: as above
Procedure, shortened: as §1

Binder	SPOT peptide array binding signal intensity
B2	197

target: AgBbc1; assay: as above
Procedure, shortened: as §1

Binder	SPOT peptide array binding signal intensity
B2	232

target: AgBem1-D1; assay: as above
Procedure, shortened: as §1

Binder	SPOT peptide array binding signal intensity
B2	118

target: AgBzz1-D1; assay: as above
Procedure, shortened: as §1

Binder	SPOT peptide array binding signal intensity
B2	62.5

target: AgBzz1-D2; assay: as above
Procedure, shortened: as §1

Binder	SPOT peptide array binding signal intensity
B2	63

target: AgCyk3; assay: as above
Procedure, shortened: as §1

Binder	SPOT peptide array binding signal intensity
B2	23

target: AgFus1; assay: as above
Procedure, shortened: as §1

Binder	SPOT peptide array binding signal intensity
B2	464

target: AgHof1; assay: as above
Procedure, shortened: as §1

Binder	SPOT peptide array binding signal intensity
B2	77

target: AgHse1; assay: as above
Procedure, shortened: as §1

Binder	SPOT peptide array binding signal intensity
B2	1610

target: AgLsb1; assay: as above
Procedure, shortened: as §1

Binder	SPOT peptide array binding signal intensity
B2	7

target: AgLsb4; assay: as above
Procedure, shortened: as §1

Binder	SPOT peptide array binding signal intensity
B2	326

target: AgMyo5; assay: as above
Procedure, shortened: as §1

Binder	SPOT peptide array binding signal intensity
B2	1

target: AgNbp2; assay: as above
Procedure, shortened: as §1

Binder	SPOT peptide array binding signal intensity
B2	724

target: AgRvs167; assay: as above
Procedure, shortened: as §1

Binder	SPOT peptide array binding signal intensity
B2	9.67

target: AgSho1; assay: as above
Procedure, shortened: as §1

Binder	SPOT peptide array binding signal intensity
B2	80.5

target: AgSla1-D1-D2; assay: as above
Procedure, shortened: as §1

Binder	SPOT peptide array binding signal intensity
B2	698

target: AgSla1-D3; assay: as above
Procedure, shortened: as §1

Binder	SPOT peptide array binding signal intensity
B2	3.5

target: CaAbp1-D1; assay: as above
Procedure, shortened: as §1

Binder	SPOT peptide array binding signal intensity
B2	1720

target: CaAbp1-D2; assay: as above
Procedure, shortened: as §1

Binder	SPOT peptide array binding signal intensity
B2	1730

target: CaBbc1; assay: as above
Procedure, shortened: as §1

Binder	SPOT peptide array binding signal intensity
B2	522

target: CaBem1-D1; assay: as above
Procedure, shortened: as §1

Binder	SPOT peptide array binding signal intensity
B2	57.5

target: CaBzz1-D1; assay: as above
Procedure, shortened: as §1

Binder	SPOT peptide array binding signal intensity
B2	86

target: CaBzz1-D2; assay: as above
Procedure, shortened: as §1

Binder	SPOT peptide array binding signal intensity
B2	94.5

target: CaCyk3; assay: as above
Procedure, shortened: as §1

Binder	SPOT peptide array binding signal intensity
B2	201

target: CaFus1; assay: as above
Procedure, shortened: as §1

Binder	SPOT peptide array binding signal intensity
B2	985

target: CaHof1; assay: as above
Procedure, shortened: as §1

Binder	SPOT peptide array binding signal intensity
B2	0.75

target: CaHse1; assay: as above
Procedure, shortened: as §1

Binder	SPOT peptide array binding signal intensity
B2	204

target: CaLsb1; assay: as above
Procedure, shortened: as §1

Binder	SPOT peptide array binding signal intensity
B2	≤ 0

target: CaLsb4; assay: as above
Procedure, shortened: as §1

Binder	SPOT peptide array binding signal intensity
B2	338

target: CaMyo5; assay: as above
Procedure, shortened: as §1

Binder	SPOT peptide array binding signal intensity
B2	6
